Drawing on PubChem BioAssay (NCI), this text covers growth for 9 compounds.

The panel holds about 83,000 compounds, 20% with a hit somewhere; the sample as a whole holds those more often.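 Values shown are percent growth following 48 h exposure of cells in 96-well plates to a single concentration of compound; below 10 was considered active.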 A number with no mark means an inactive call. Activity calls are given as the source filed them.

Holding throughout (assay): NCI-60 one-dose screen, 48 h (100 = growth as untreated, 0 = no growth, -100 = all killed)
One assay relates to NCI-H23 lung. As to conditions: 10 µM unless noted.
The next assay has as its system NCI-H226 lung. As to conditions: 10 µM unless noted.
Another assay deals with NCI-H322M lung. As to conditions: 10 µM unless noted.
Another assay has as its system HOP-62 NSCLC. To be noted: 10 µM unless noted.
For another assay, the system named is HOP-92 NSCLC. As to conditions: 10 µM unless noted.
The test system of the next assay is A549/ATCC NSCLC. To be noted: 10 µM unless noted.
The subject of the next assay is 786-0 renal. To be noted: 10 µM unless noted.
In a further assay the test system is COLO 205 colon. To be noted: 10 µM unless noted.
The next assay has as its system DU-145 prostate. To be noted: 10 µM unless noted.
The test system of a further assay is K-562 leukemia. To be noted: 10 µM unless noted.
For another assay, the system named is MALME-3M melanoma. As to conditions: 10 µM unless noted.
The test system of the next assay is MDA-MB-231 breast. To be noted: 10 µM unless noted.
The next assay concerns RXF 393 renal. To be noted: 10 µM unless noted.
A further assay relates to SF-268 CNS. To be noted: 10 µM unless noted.
The subject of another assay is SF-295 CNS. To be noted: 10 µM unless noted.
For the next assay, the system named is SF-539 CNS. As to conditions: 10 µM unless noted.
In the next assay the test system is UACC-257 melanoma. To be noted: 10 µM unless noted.
A further assay relates to M14 melanoma. To be noted: 10 µM unless noted.
Another assay relates to NCI-H460 lung. To be noted: 10 µM unless noted.
The test system of the next assay is NCI-H522 lung. To be noted: 10 µM.

Consider `O=C1C2C(C(=O)N1CC[Se][Se]CCN1C(=O)C3C(C1=O)[C@H]1C=C[C@@H]3C1)[C@H]1C=C[C@@H]2C1` (stereo not given in full), for which the growth in the assay on NCI-H23 lung is -9.33% (active); with NCI-H226 lung, -46.9% (active); in the assay with NCI-H322M lung it was 2.77% (active); with HOP-62 NSCLC it was -80.1% (active); with HOP-92 NSCLC, -74.4% (active); in the assay on A549/ATCC NSCLC, -28.4% (active). The growth in the assay on 786-0 renal was -84% (active); with COLO 205 colon, -86.6% (active); in the assay with DU-145 prostate, -46.7% (active); with K-562 leukemia, 7.86% (active); in the assay on MALME-3M melanoma, -35.6% (active); in the assay with MDA-MB-231 breast, -33.8% (active). Besides, the growth with RXF 393 renal was -89% (active); with SF-268 CNS, -45.8% (active); in the assay on SF-295 CNS it was -78.2% (active); in the assay on SF-539 CNS it was -86.7% (active); in the assay with UACC-257 melanoma it was -63.8% (active); in the assay with M14 melanoma it was -20% (active).

As for `Nc1ccc2c(c1)Cc1cc(Cl)c(Cl)cc1-2`, the growth is 68.1% with NCI-H23 lung; 92.3% in the assay with NCI-H226 lung; 60.5% in the assay on NCI-H322M lung; 86.5% with HOP-62 NSCLC; 67.8% with HOP-92 NSCLC; 59.1% with A549/ATCC NSCLC. Besides, the growth is 59.7% in the assay on 786-0 renal; 85.1% with COLO 205 colon; 59.9% with DU-145 prostate; 67.4% with K-562 leukemia; 52.5% in the assay on MDA-MB-231 breast; 50.7% in the assay on RXF 393 renal. Besides, the growth was 74% in the assay on SF-268 CNS; 50.1% in the assay on SF-295 CNS; 74.2% in the assay with SF-539 CNS; 77% in the assay on UACC-257 melanoma; -9.59% (active) in the assay on M14 melanoma.

Turning to `CCOC(=O)Nc1cc(-c2ccc(C)c(NS(C)(=O)=O)c2)nn2c(C)nnc12`, the growth was 18% with NCI-H23 lung; 35% with NCI-H226 lung; 2.04% (active) in the assay with NCI-H322M lung; 14.1% in the assay with HOP-62 NSCLC; 28.5% with NCI-H460 lung; -10.2% (active) in the assay with HOP-92 NSCLC. The growth with 786-0 renal was 35.5%; with DU-145 prostate, 43.9%; in the assay on K-562 leukemia, 16.7%; in the assay on MALME-3M melanoma, -25% (active); in the assay on MDA-MB-231 breast, 26.5%; with RXF 393 renal it was -8% (active). Also, the growth in the assay on SF-268 CNS was 41.6%; in the assay on SF-295 CNS, -21.2% (active); in the assay with SF-539 CNS, 17.2%; in the assay with M14 melanoma it was 19%.

In the case of `BrC1CC(Br)c2c1c1c(c3c2C(Br)CC3Br)C(Br)CC1Br` (stereo not given), the growth in the assay with NCI-H23 lung is 99.7%; in the assay on NCI-H226 lung, 101%; in the assay on NCI-H322M lung, 97.7%; in the assay with HOP-62 NSCLC, 103%; in the assay with HOP-92 NSCLC, 89.9%; in the assay with NCI-H522 lung, 84.4%. The growth in the assay on 786-0 renal is 116%; with COLO 205 colon it was 105%; in the assay on DU-145 prostate it was 115%; in the assay with K-562 leukemia it was 80.9%; in the assay on MALME-3M melanoma, 95.7%; in the assay with MDA-MB-231 breast, 98.5%. Also, the growth in the assay on RXF 393 renal was 80.3%; in the assay on SF-268 CNS it was 111%; in the assay on SF-295 CNS it was 103%; with SF-539 CNS, 92%; in the assay with UACC-257 melanoma, 105%; in the assay with M14 melanoma, 97.7%.

Consider `CCOC(=O)CCN(c1c(Cl)ssc1=O)C(C)C`, for which the growth was 105% in the assay with NCI-H23 lung; 112% with NCI-H226 lung; 102% in the assay on NCI-H322M lung; 106% with NCI-H460 lung; 97% in the assay on HOP-92 NSCLC; 93.9% in the assay with A549/ATCC NSCLC. Besides, the growth in the assay on 786-0 renal is 98.9%; in the assay on COLO 205 colon, 115%; in the assay on DU-145 prostate it was 100%; with K-562 leukemia, 106%; in the assay with MALME-3M melanoma it was 111%; in the assay with MDA-MB-231 breast, 104%. Moreover, the growth is 87.8% in the assay on RXF 393 renal; 113% in the assay with SF-268 CNS; 119% in the assay on SF-295 CNS; 97.7% in the assay with SF-539 CNS; 95.5% in the assay on UACC-257 melanoma; 84.7% in the assay with M14 melanoma.

Regarding `COc1ccc(CC(=O)Nc2nn3c(-c4cc(C(F)(F)F)cc(C(F)(F)F)c4)nnc3s2)cc1`, the growth is 35.2% in the assay on NCI-H23 lung; 62.8% in the assay with NCI-H226 lung; 90.6% in the assay with NCI-H322M lung; 56.6% in the assay on NCI-H460 lung; 15.4% in the assay on HOP-92 NSCLC; 78.1% in the assay on A549/ATCC NSCLC. Besides, the growth in the assay on COLO 205 colon was 104%; in the assay with DU-145 prostate, 86%; in the assay with K-562 leukemia it was 62.4%; in the assay on MALME-3M melanoma, 80.9%; in the assay with MDA-MB-231 breast, 88%; in the assay on SF-268 CNS, 85.8%. Besides, the growth in the assay with SF-295 CNS is 66.1%; in the assay with SF-539 CNS, 65.7%; in the assay on UACC-257 melanoma, 58.2%; with M14 melanoma it was 97%.

Regarding `O=C(O)CNC(=O)C1(N2C(=O)c3ccccc3C2=O)CCCC1`, the growth in the assay with NCI-H23 lung was 101%; in the assay with NCI-H226 lung, 96.7%; with NCI-H322M lung, 106%; in the assay on NCI-H460 lung, 113%; in the assay on HOP-92 NSCLC, 124%; in the assay with A549/ATCC NSCLC, 99%. The growth in the assay on 786-0 renal is 94.1%; in the assay on COLO 205 colon it was 112%; with DU-145 prostate, 124%; in the assay on K-562 leukemia it was 96.2%; with MDA-MB-231 breast, 101%; in the assay with RXF 393 renal, 95.7%. Further, the growth in the assay on SF-268 CNS is 116%; in the assay on SF-295 CNS it was 102%; in the assay on SF-539 CNS, 118%; with UACC-257 melanoma, 109%; with M14 melanoma, 105%.

With `CC[C@H]1CN2CCc3cc(OC)c(OC)cc3C2C[C@@H]1CC1NCCc2cc(OC)c(OC)cc21` (stereo not given in full), the growth in the assay with NCI-H23 lung is -34.3% (active); in the assay with NCI-H226 lung, -25.4% (active); with NCI-H322M lung, -23.2% (active); in the assay on NCI-H460 lung it was -25.6% (active); with HOP-92 NSCLC, -17.8% (active); in the assay on NCI-H522 lung it was -71.2% (active). Besides, the growth was -19.6% (active) with 786-0 renal; -66.1% (active) with COLO 205 colon; -31.6% (active) with DU-145 prostate; -6.17% (active) with K-562 leukemia; -58.1% (active) in the assay on MALME-3M melanoma; -45.5% (active) with MDA-MB-231 breast. For the same compound, the growth in the assay with RXF 393 renal was -42.9% (active); in the assay with SF-268 CNS, -25.6% (active); in the assay with SF-295 CNS it was -29.2% (active); in the assay with SF-539 CNS it was -59.7% (active); in the assay with UACC-257 melanoma it was -27.8% (active); in the assay with M14 melanoma it was -82.9% (active).

For the compound `O=C1/C(=C/c2ccccc2O)C(=S)SN1Cc1ccco1`, the growth is 105% in the assay with NCI-H23 lung; 103% in the assay on NCI-H226 lung; 90.3% in the assay on NCI-H322M lung; 106% in the assay on NCI-H460 lung; 97.7% with HOP-92 NSCLC; 83.2% in the assay with NCI-H522 lung. Also, the growth is 103% in the assay with 786-0 renal; 113% in the assay on COLO 205 colon; 103% in the assay on DU-145 prostate; 46.4% in the assay on K-562 leukemia; 106% with MALME-3M melanoma; 108% in the assay with MDA-MB-231 breast. Further, the growth in the assay with SF-268 CNS was 105%; with SF-295 CNS, 94.3%; with SF-539 CNS it was 97.4%; in the assay with UACC-257 melanoma, 99.1%; in the assay on M14 melanoma it was 99.8%.
